Assay [1] has as its target human Phosphoinositide 3-kinase alpha (PI3Ka), PIK3CA (gene 5290) (UniProt P42336). As to the kind of experiment: NVS_ENZ_hPI3Ka: NovaScreen (NVS) Enzymatic Assay for human Phosphoinositide 3-kinase alpha (PI3Ka) (AID 2283196). The procedure, abridged:
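Chemicals were first screened at 25 uM in duplicate, then hits were run as concentration series up to 50 uM. Enzyme activity was measured by fluorescence after mobility-shift separation, with loss of signal relative to DMSO taken as activity.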

The target in assay [2] is human Phosphodiesterase 10 (PDE10), PDE10A (gene 10846) (UniProt Q9Y233). Nature of the assay: NVS_ENZ_hPDE10: NovaScreen (NVS) Enzymatic Assay for human Phosphodiesterase 10 (PDE10) (AID 2283195). The procedure, abridged: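 Biochemical single-readout PDE10A assay, cell-free, extracted protein. Compounds first screened at 25 uM in duplicate, hits then titrated to 50 uM max. Activity measured after 1 h; loss-of-signal fitted against DMSO negative control.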
human Phosphodiesterase 10 (PDE10), PDE10A (gene 10846), sequence (Q9Y233 whole entry, looked up): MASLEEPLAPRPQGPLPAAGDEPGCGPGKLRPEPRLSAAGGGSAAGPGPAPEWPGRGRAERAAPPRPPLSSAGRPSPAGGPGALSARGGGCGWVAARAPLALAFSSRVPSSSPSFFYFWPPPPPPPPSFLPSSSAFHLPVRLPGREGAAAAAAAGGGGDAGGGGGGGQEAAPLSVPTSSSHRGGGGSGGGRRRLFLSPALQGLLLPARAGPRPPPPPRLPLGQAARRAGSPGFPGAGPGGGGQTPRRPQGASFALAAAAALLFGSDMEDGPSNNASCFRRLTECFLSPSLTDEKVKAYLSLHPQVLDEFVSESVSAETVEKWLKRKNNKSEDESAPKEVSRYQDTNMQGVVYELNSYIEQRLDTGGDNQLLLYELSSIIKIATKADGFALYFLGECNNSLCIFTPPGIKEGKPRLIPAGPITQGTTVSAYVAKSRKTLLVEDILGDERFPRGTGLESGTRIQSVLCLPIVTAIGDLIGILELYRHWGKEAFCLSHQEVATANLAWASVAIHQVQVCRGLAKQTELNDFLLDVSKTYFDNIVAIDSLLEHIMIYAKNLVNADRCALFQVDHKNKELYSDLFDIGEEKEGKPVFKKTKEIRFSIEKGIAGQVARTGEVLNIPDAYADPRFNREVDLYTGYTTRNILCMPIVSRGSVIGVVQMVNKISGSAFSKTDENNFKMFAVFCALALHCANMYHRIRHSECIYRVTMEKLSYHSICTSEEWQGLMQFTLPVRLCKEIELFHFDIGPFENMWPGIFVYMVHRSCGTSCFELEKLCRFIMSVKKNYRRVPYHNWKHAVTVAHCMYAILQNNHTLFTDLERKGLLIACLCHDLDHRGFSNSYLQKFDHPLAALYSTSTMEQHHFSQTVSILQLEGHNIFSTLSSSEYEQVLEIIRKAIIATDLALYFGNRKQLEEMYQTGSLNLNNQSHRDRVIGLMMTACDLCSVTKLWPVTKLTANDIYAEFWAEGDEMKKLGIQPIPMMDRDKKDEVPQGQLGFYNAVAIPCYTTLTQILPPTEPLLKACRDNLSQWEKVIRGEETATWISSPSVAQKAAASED

Assay [3] deals with human Matrix Metalloproteinase-9 (MMP9), MMP9 (gene 4318) (UniProt P14780). As to the kind of experiment: NVS_ENZ_hMMP9: NovaScreen (NVS) Enzymatic Assay for human Matrix Metalloproteinase-9 (MMP9) (AID 2283190).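 Also: cell-free recombinant MMP9 protease activity read by fluorescent substrate signal; active means inhibition seen as loss of fluorescence signal versus DMSO.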 The procedure, abridged: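 Inhibition was scored as loss of fluorescence signal against DMSO controls. The recombinant protease was exposed to chemicals for 1 hour before reading; initial testing used 25 uM in duplicate.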
human Matrix Metalloproteinase-9 (MMP9), MMP9 (gene 4318), sequence (P14780 whole entry, looked up): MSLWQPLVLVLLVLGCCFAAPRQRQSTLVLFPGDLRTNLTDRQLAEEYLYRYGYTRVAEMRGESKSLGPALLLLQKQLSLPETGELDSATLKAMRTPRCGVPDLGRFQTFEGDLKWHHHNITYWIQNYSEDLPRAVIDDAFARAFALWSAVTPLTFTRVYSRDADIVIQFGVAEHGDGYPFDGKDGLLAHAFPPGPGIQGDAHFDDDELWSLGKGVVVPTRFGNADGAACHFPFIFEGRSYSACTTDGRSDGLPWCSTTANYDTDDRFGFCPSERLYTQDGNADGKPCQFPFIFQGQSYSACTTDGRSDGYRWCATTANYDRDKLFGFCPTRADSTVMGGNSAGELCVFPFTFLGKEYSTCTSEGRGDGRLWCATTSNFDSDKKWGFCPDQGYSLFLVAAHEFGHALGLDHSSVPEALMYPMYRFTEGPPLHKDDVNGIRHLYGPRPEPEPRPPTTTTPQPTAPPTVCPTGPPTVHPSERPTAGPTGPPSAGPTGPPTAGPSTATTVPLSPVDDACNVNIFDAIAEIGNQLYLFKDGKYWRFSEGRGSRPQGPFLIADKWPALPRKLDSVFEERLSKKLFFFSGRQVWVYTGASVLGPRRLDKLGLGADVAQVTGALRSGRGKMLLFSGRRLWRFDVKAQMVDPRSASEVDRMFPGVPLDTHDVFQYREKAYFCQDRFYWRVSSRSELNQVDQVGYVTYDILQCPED

Assay [4] addresses human Phosphodiesterase 5 (PDE5), PDE5A (gene 8654) (UniProt O76074). Nature of the assay: NVS_ENZ_hPDE5: NovaScreen (NVS) Enzymatic Assay for human Phosphodiesterase 5 (PDE5) (AID 2283194). The procedure, abridged:
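Screening began in duplicate at 25 uM, with actives taken into concentration-response. Enzyme activity of recombinant PDE5 toward its substrate was measured at 1 h by fluorescence mobility-shift detection, relative to DMSO controls.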

In assay [5] the target is Collagenase 3 (Homo sapiens) (UniProt P45452). Nature of the assay: NVS_ENZ_hMMP13: NovaScreen (NVS) Enzymatic Assay for human Matrix Metalloproteinase-13 (MMP13) (AID 2283182). The procedure, abridged: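 Recombinant MMP13 cleaving fluorescent substrate, cell-free, measured 1 h after dosing. Primary duplicate screen at 25 uM; actives tested in concentration-response up to 50 uM; loss of signal relative to DMSO.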

Assay [6] concerns the target human Matrix Metalloproteinase-3 (MMP3), MMP3 (gene 4314) (UniProt P08254). As to the kind of experiment: NVS_ENZ_hMMP3: NovaScreen (NVS) Enzymatic Assay for human Matrix Metalloproteinase-3 (MMP3) (AID 2283185). The method, boiled down: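 Fluorescent substrate turnover by recombinant MMP3 read after 1 h, signal loss scored against DMSO. Compounds first run in duplicate at 25 uM single dose, then actives confirmed by concentration series.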

Assay [7] deals with human Mitogen- and Stress-activated Protein Kinase-1 (Msk1), RPS6KA5 (gene 9252) (UniProt O75582). As to the kind of experiment: NVS_ENZ_hMsk1: NovaScreen (NVS) Enzymatic Assay for human Mitogen- and Stress-activated Protein Kinase-1 (Msk1) (AID 2283187). The method, boiled down:
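Chemicals first run in duplicate at 25 uM, with actives followed up in singleton concentration series to 50 uM maximum. Enzyme activity came from substrate/product mobility-shift separation with fluorescence detection after 1 h incubation of the recombinant protein.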

Assay [8] has as its target human Phosphodiesterase 4A1 (PDE4A1), PDE4A (gene 5141) (UniProt P27815). As to the kind of experiment: NVS_ENZ_hPDE4A1: NovaScreen (NVS) Enzymatic Assay for human Phosphodiesterase 4A1 (PDE4A1) (AID 2283191). The method, boiled down:
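Fluorescent substrate turnover by recombinant PDE4A1 read after 1 h by mobility-shift separation. Primary duplicate screen at 25 uM; hits retested in concentration series with a 50 uM maximum, relative to DMSO.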

Assay [9] has as its target cAMP-dependent protein kinase catalytic subunit alpha (Homo sapiens) (UniProt P17612). As to the kind of experiment: NVS_ENZ_hPKA: NovaScreen (NVS) Enzymatic Assay for human Protein Kinase A (PKA) (AID 2283192). The method, boiled down: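 Cell-free kinase activity read by fluorescence after mobility-shift separation of substrate and product, 1 h post-dosing. Single-concentration duplicate screen (25 uM) preceded singleton concentration series (top 50 uM); loss of signal versus DMSO.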

In assay [10] the target is human Protein Tyrosine Phosphatase Non-receptor Type 1 (PTPN1), PTPN1 (gene 5770) (UniProt P18031). Nature of the assay: NVS_ENZ_hPTPN1: NovaScreen (NVS) Enzymatic Assay for human Protein Tyrosine Phosphatase Non-receptor Type 1 (PTPN1) (AID 2283201). The procedure, abridged: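 Chemicals were first tested in duplicate at 25 uM, and those passing threshold went on to singleton concentration series topping at 50 uM. Recombinant enzyme, specific substrate, product separated by mobility shift, fluorescence read at 1.33 h; activity loss relative to DMSO.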

Assay [11] concerns the target Tyrosine-protein phosphatase non-receptor type 11 (Homo sapiens) (UniProt Q06124). As to the kind of experiment: NVS_ENZ_hPTPN11: NovaScreen (NVS) Enzymatic Assay for human Protein Tyrosine Phosphatase Non-receptor Type 11 (PTPN11) (AID 2283202). The method, boiled down:
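Compounds first tested in duplicate at 25 uM; those reaching ~30% inhibition rerun in singleton concentration-response, top 50 uM. Phosphatase activity measured after 0.5 h by fluorescence with mobility-shift separation, relative to DMSO.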

Assay [12] has as its target Tyrosine-protein phosphatase non-receptor type 13 (Homo sapiens) (UniProt Q12923). Nature of the assay: NVS_ENZ_hPTPN13: NovaScreen (NVS) Enzymatic Assay for human Protein Tyrosine Phosphatase Non-receptor Type 13 (PTPN13) (AID 2283205). The method, boiled down: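 Screened first at a single 25 uM in duplicate; compounds passing the threshold (e.g. 30% inhibition) were rerun in concentration series, top 50 uM. Recombinant enzyme, fluorescent substrate, mobility-shift separation, 0.5 h read. Data fitted as inhibition relative to DMSO.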

Assay [13] has as its target Tyrosine-protein phosphatase non-receptor type 14 (Homo sapiens) (UniProt Q15678). Nature of the assay: NVS_ENZ_hPTPN14: NovaScreen (NVS) Enzymatic Assay for human Protein Tyrosine Phosphatase Non-receptor Type 14 (PTPN14) (AID 2283206). The method, boiled down:
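Fluorescent substrate turnover by recombinant human PTPN14 was measured 0.5 h after compound addition, with substrate and product separated by mobility shift. Single-point screening at 25 uM, then concentration-response up to 50 uM for chemicals meeting threshold (e.g., 30% inhibition).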

Assay [14] has as its target human Protein Tyrosine Phosphatase Receptor Type M (PTPRM), PTPRM (gene 5797) (UniProt P28827). As to the kind of experiment: NVS_ENZ_hPTPRM: NovaScreen (NVS) Enzymatic Assay for human Protein Tyrosine Phosphatase Receptor Type M (PTPRM) (AID 2283215). The method, boiled down: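 Read-out is fluorescence after electrophoretic separation of substrate and product, taken 1.33 h post-dosing with recombinant enzyme. Compounds screened at 25 uM in duplicate, then concentration series for actives; activity as signal loss relative to DMSO.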

Assay [15] concerns the target human Sirtuin 2 (SIRT2), SIRT2 (gene 22933) (UniProt Q8IXJ6). As to the kind of experiment: NVS_ENZ_hSIRT2: NovaScreen (NVS) Enzymatic Assay for human Sirtuin 2 (SIRT2) (AID 2283217). The procedure, abridged: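 Single-point duplicate screen at 25 uM, then concentration-response (max 50 uM) for chemicals passing threshold. Enzyme activity of recombinant human SIRT2 measured after 1 hr by fluorescence with mobility-shift separation of product; DMSO baseline.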

From PubChem BioAssay (EPA / NIEHS) come the findings set out here.

Records with an inconclusive call do not appear. Calls of active or inactive are those of the source. The calls were made as follows: active = hit-call score of the fitted dose curve at least 0.9, where 1 is the maximum; inconclusive = response in the unintended direction; inactive = score below 0.9.

human Phosphoinositide 3-kinase alpha (PI3Ka), PIK3CA (gene 5290), sequence (P42336 whole entry, looked up): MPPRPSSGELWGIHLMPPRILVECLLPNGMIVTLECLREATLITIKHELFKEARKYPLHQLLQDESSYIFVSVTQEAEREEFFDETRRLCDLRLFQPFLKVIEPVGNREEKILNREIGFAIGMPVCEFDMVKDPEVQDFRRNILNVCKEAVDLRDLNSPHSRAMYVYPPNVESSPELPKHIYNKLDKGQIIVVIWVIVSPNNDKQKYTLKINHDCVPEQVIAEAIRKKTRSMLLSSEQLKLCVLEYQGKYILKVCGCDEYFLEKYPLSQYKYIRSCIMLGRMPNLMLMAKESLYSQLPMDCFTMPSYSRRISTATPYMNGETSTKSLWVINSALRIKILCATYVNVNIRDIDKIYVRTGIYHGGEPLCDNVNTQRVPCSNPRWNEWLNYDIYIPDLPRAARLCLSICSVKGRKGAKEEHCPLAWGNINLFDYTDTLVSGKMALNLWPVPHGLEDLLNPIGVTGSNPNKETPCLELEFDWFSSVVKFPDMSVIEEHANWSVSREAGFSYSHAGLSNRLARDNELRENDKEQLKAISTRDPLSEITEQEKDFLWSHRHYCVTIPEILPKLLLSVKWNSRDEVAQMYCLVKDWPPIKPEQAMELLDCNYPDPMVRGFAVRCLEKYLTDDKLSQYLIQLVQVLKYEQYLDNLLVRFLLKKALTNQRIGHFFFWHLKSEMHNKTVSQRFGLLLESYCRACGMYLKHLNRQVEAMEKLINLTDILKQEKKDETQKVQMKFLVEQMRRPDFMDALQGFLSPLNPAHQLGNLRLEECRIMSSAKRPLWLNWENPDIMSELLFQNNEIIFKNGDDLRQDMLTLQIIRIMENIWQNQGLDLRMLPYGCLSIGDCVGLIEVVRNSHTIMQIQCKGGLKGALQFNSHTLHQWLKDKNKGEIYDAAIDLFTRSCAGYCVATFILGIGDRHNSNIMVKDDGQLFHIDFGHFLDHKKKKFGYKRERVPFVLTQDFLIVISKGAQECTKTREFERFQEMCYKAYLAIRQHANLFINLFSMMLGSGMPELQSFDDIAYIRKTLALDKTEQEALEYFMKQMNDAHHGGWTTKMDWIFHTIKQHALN
human Matrix Metalloproteinase-3 (MMP3), MMP3 (gene 4314), sequence (P08254 whole entry, looked up): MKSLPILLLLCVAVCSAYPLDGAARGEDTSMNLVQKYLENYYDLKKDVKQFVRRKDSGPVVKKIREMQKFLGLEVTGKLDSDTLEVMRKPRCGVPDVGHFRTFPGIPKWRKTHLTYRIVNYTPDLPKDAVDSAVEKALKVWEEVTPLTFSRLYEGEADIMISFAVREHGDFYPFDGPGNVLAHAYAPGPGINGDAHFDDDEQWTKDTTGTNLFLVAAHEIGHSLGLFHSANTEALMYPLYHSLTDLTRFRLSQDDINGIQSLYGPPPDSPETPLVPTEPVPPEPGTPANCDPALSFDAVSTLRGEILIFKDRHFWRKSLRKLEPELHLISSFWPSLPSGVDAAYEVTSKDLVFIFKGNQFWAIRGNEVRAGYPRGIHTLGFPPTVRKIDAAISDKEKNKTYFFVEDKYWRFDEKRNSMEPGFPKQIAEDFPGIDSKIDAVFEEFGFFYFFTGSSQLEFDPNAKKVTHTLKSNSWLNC
Tyrosine-protein phosphatase non-receptor type 14 (Homo sapiens), sequence (Q15678 whole entry, looked up): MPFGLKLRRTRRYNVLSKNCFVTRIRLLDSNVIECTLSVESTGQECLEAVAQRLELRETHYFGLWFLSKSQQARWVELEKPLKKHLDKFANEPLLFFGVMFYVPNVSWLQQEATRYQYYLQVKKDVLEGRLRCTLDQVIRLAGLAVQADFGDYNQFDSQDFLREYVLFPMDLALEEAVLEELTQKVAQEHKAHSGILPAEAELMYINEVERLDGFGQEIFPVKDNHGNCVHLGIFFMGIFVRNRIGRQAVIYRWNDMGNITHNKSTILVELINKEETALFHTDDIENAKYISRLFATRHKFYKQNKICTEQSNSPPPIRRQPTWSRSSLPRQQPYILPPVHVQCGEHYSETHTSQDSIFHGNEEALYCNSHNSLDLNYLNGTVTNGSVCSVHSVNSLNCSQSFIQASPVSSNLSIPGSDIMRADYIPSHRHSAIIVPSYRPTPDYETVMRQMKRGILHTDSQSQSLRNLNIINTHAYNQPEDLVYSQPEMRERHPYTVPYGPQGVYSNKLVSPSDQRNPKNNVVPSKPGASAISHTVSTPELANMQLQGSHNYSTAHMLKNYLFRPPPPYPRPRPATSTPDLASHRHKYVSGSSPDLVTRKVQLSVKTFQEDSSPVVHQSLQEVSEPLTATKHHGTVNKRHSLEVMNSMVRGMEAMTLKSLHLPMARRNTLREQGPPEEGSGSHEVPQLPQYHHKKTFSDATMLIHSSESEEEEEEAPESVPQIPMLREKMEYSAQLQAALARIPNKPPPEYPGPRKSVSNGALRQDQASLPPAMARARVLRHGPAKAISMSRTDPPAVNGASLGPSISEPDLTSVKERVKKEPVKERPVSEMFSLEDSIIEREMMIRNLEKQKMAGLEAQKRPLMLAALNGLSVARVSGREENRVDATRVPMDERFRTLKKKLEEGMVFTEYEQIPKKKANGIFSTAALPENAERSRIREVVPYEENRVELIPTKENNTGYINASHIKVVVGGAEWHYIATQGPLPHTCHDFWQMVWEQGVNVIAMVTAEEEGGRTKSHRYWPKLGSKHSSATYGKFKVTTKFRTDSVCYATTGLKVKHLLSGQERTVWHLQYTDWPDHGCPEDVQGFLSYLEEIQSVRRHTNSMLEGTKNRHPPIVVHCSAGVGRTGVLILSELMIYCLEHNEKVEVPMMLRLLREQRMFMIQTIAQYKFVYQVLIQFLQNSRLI
Tyrosine-protein phosphatase non-receptor type 11 (Homo sapiens), sequence (Q06124 whole entry, looked up): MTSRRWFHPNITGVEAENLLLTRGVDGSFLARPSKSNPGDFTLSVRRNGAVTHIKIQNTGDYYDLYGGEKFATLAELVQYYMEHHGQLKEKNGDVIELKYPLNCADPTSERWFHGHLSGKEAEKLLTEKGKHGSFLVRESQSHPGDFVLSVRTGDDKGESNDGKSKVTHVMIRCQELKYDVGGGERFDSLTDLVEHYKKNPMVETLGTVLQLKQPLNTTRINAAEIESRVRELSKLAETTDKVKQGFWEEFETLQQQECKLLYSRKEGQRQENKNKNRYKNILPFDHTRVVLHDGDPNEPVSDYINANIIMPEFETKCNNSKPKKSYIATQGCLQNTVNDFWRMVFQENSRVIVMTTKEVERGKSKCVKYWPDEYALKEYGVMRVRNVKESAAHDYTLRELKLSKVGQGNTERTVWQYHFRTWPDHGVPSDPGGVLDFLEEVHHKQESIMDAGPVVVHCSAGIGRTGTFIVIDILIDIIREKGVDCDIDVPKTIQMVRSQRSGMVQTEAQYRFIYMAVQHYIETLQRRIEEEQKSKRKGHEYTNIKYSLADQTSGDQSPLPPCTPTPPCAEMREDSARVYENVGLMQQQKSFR

With `N#CCCCC(C#N)CCC#N` (stereo unspecified), the compound was classed as inactive in assay [1].

As for `COc1ccccc1NC(=O)CC(C)=O`, the AC50 (as a rule, the concentration giving half of the maximal activity seen) in assay [2] is 7.87 µM (active). On to `CCC(CC)CO`, for which the compound was classed as inactive in assay [2].

For `CCOC(=O)C(=O)OCC`, the AC50 in assay [3] is 4.5 µM (active). For the same compound, the call in assay [1] was inactive. Turning to `Cc1ccc(C(C)(C)O)cc1`, the AC50 is 4.24 µM (active) in assay [3] and 25 µM (active) in assay [1]. Take `CCOC(=O)CCCCCCCCC(=O)OCC`: the compound was classed as inactive in assay [2]. On the same count and under the same terms, in the case of `CC(O)COCC(C)O` (stereo unspecified) it was “inactive”. On to `COC(=O)c1ccc(C(=O)OC)cc1`, for which, in assay [3], the compound was called inactive.

With `CCCOC(=O)CC`, the AC50 in [3] is 6.89 µM (active). Consider `C=C(C)C(N)=O`, for which the result in assay [4] was inactive. Take `CCCCCCCCCO`: the AC50 in [3] is 10.6 µM (active). Regarding `N#CCCNCCC#N`, in assay [2], the compound was classed as inactive. The same measure, in the same setting: the same measure for `Brc1cc(Br)cc(Br)c1`: “inactive”. In the case of `CC1(C)[C@H](C=C(Cl)Cl)[C@H]1C(=O)OCc1cccc(Oc2ccccc2)c1`, the AC50 in assay [2] is 25 µM (active).

For `O=C(c1ccc(OCCN2CCCCC2)cc1)c1c(-c2ccc(O)cc2)sc2cc(O)ccc12`, the AC50 was 17.4 µM (active) in assay [5]; 22.1 µM (active) in assay [7]; 16.7 µM (active) in [9]; 4.96 µM (active) in assay [4]; 25 µM (active) in assay [2]; 5.48 µM (active) in assay [10]. Besides, the AC50 in assay [11] was 28 µM (active); in assay [12], 30.9 µM (active); in assay [14], 37.9 µM (active). In addition, the compound was called inactive in assay [6], in assay [8], in assay [13] and in assay [15]. `CC(C)(C)c1cc(CCC(=O)OCCSCCOC(=O)CCc2cc(C(C)(C)C)c(O)c(C(C)(C)C)c2)cc(C(C)(C)C)c1O`: the outcome in assay [2] was inactive. `OCCCO`: in assay [2], the AC50 is 16.1 µM (active).
